Data taken from the supplement of paper PMC7411640.
Where a name gives a salt, the structure may show the parent alone.

These compounds were tested on MDA-MB-468 (assay: phospho-S6 immunofluorescence (DAPI-normalised), per-plate z-score; higher = higher phospho-S6 signal (less pathway suppression)). Details: co-treatment: GDC0941 450 nM; 24 h.
Protocol: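 GPCR-targeted compound library (MedChemExpress HY-L006) tested on MDA-MB-468 PTEN-null TNBC cells in 384-well plates at 0.1, 1 or 10 uM, combined with vehicle, GDC0941 450 nM or lapatinib 1 uM, for 24 h. Phospho-S6 (S240/244) immunofluorescence normalised to DAPI and expressed as a per-plate z-score; values are the mean of biological triplicates.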

Compound | phospho-S6 immunofluorescence (z-score)
CN1CCN(c2cc(-c3ccccc3)nc(N)n2)CC1 (compound 10 µM) | 0.39
CN1CCCC(n2nc(Cc3ccc(Cl)cc3)c3ccccc3c2=O)CC1 (configuration not stated) [Azelastine (hydrochloride)] (compound 10 µM) | 0.6
CCN(CC)CC#CCOC(=O)C(O)(c1ccccc1)C1CCCCC1 (configuration not stated) [Oxybutynin (chloride)] (compound 10 µM) | 1.35
CCCCCNC(=N)N/N=C/c1c[nH]c2ccc(OC)cc12 [Tegaserod (maleate)] (compound 10 µM) | -6
Clc1ccc2c(c1)N=C(N1CCNCC1)c1ccccc1N2 [N-Desmethylclozapine] (compound 10 µM) | -0.56
c1ccc2c(CC3=NCCN3)cccc2c1 [Naphazoline (hydrochloride)] (compound 10 µM) | -0.78
CC(=O)Nc1cccc2c1c(Sc1ccc(Cl)cc1)c(C)n2CC(=O)O (compound 10 µM) | 0.52
CC(C)(C)NCC(O)COc1cccc2c1CCC(=O)N2 (configuration not stated) [Carteolol (hydrochloride)] (compound 10 µM) | 0.64
CN1CCC(=C2c3ccccc3CCn3c(C=O)cnc32)CC1 [Alcaftadine] (compound 10 µM) | -0.88
CCc1ccc(OCc2ccccc2C(=O)Nc2ccc3nc(C)cc(N)c3c2)cc1 (compound 10 µM) | -5.98
CCCC(=O)Nc1ccc(OCC(O)CNC(C)C)c(C(C)=O)c1 (configuration not stated) [Acebutolol (hydrochloride)] (compound 10 µM) | 1.02
COc1cccc(CCc2ccccc2OCC(CN(C)C)OC(=O)CCC(=O)O)c1 (configuration not stated) [Sarpogrelate (hydrochloride)] (compound 10 µM) | 0.63
